# According to PubChem BioAssay AID2280 (The Scripps Research Institute Molecular Screening Center, 2010):
# The whole screen tested about 320,000 compounds, of which about 1,400 (0.44%) were called active.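 The calls were made as follows: active = percent inhibition above a per-plate cutoff, the plate mean of test compounds plus 3 SD (cut at about 30% in these data); inactive = the rest.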 Many of the other results were omitted from the sample, so actives are more common in it than they were.
# Biological target: Female germline-specific tumor suppressor gld-1 (Caenorhabditis elegans) (UniProt Q17339)
# Sequence (Q17339 whole entry, looked up): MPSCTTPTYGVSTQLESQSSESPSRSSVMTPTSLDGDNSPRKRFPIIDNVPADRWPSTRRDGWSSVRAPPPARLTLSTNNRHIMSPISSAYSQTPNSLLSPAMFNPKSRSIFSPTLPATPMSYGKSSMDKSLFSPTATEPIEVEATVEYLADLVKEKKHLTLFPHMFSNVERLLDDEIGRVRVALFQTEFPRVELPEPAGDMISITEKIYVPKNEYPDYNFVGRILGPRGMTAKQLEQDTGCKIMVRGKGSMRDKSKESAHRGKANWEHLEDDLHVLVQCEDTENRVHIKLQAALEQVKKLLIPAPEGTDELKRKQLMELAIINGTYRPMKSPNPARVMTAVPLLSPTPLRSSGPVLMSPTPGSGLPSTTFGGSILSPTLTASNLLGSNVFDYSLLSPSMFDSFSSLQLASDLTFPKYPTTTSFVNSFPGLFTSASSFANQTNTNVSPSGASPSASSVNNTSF
# Assay: small molecules blocking C. elegans GLD-1 RNA recognition – biochemical, fluorescence polarization, primary screen (AID 2280);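 also: 0% = DMSO wells with GLD-1 and probe and 100% = wells lacking GLD-1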
# Conditions: purified GLD-1 + fluorescein TGE RNA, at 5.96 µM, hits give high values
row,SMILES,inhibition
1,N[C@@H](Cc1ccccc1)C(=O)N1CCOCC1,10.2% (inactive)
2,O=C(c1ccc(F)c(S(=O)(=O)N2CCOCC2)c1)N(CCc1ccccc1)Cc1ccccc1,18.5% (inactive)
3,CCOc1ccc(NC(=O)CSc2ncnc3c2sc2ccccc23)cc1,7.48% (inactive)
4,COCCN(C(=O)c1ccccc1F)c1c(N)n(Cc2ccccc2)c(=O)[nH]c1=O,1.28% (inactive)
5,COc1cccc2cc(C(C)N(CCCN3CCOCC3)C(=O)Nc3ccc(Cl)cc3)oc12 (centres undefined),2.92% (inactive)
6,O=C1NC[C@@H](c2ccccc2)OC(=O)[C@H](Cc2ccc(F)cc2)CC/C=C/C[C@H]1CC(=O)N(CCO)Cc1ccccc1,3.17% (inactive)
7,COc1cc(NC(=O)COC(=O)c2ccc([N+](=O)[O-])s2)cc(OC)c1OC,4.4% (inactive)
8,C=CCSc1nc2c(c(=O)[nH]c(=O)n2C)n1Cc1ccccc1,-0.99% (inactive)
9,CCOC(=O)c1c(N)nn(C(=O)c2ccccc2)c1-c1ccccc1,7.39% (inactive)
10,O=C1N=C2SCCN2/C1=C\c1c(Cl)cccc1Cl,3.87% (inactive)
11,O=C(C1=C(O)C(=O)N(Cc2ccccc2)C1c1cccnc1)c1ccco1 (centres undefined),-1.41% (inactive)
12,CCN1CC=C2C(C#N)=C(N)C(C#N)(C#N)[C@H](c3ccoc3)[C@H]2C1,106% (active)
13,Cc1cc(C)n(-c2nc(O)cc(=O)[nH]2)n1,4.97% (inactive)
14,COc1cc2c(C(=O)N3CCN(C)CC3)c(CSc3ccccc3)n(C)c2cc1Br,0.62% (inactive)
15,O=C1c2ccccc2C(=O)c2c1cccc2N1CCN(Cc2ccccc2)CC1,0.8% (inactive)
16,N#CCCN(C(=O)COC(=O)c1ccc2c(c1)OCCO2)c1ccccc1,0.3% (inactive)
17,CCCCc1ccc(S(N)(=O)=O)cc1,6.14% (inactive)
18,Cc1cc(C)c(S(=O)(=O)c2cc(F)ccc2C)c(=O)[nH]1,-0.88% (inactive)
19,COc1ccc(CNC(=O)Cc2ccc(-c3ccccc3)cc2)cc1OC,11.5% (inactive)
20,COc1ccc(/C=C/C(=O)c2cc(Br)ccc(=O)c2O)cc1,-9.08% (inactive)
21,O=C(Nc1ccc(Cl)cc1)N1CCc2[nH]c3ccccc3c2C1,7.58% (inactive)
22,CNS(=O)(=O)c1ccc(NC(=O)C2CC(=O)N(c3ccc(Cl)cc3)C2)cc1 (centres undefined),1.34% (inactive)
23,Cc1ccc(C)c(OCCC(=O)OCC(=O)N2CCN(c3ccccc3)CC2)c1,-2.09% (inactive)

row,SMILES,inhibition
1,Cc1ccc(CNC(=O)CC(NC(=O)c2ccccc2)c2ccccc2)cc1 (centres undefined),6.67% (inactive)
2,COc1ccc(-c2onc3ccc(C(C)=O)cc23)cc1,169% (active)
3,O=C(Cc1ccc(S(=O)(=O)N2CCOCC2)s1)N1CCN(c2ccc(C(F)(F)F)cc2[N+](=O)[O-])CC1,8.86% (inactive)
4,Brc1ccc(C2=CC(c3ccco3)n3ncnc3N2)cc1 (centres undefined),158% (active)
5,O=[N+]([O-])c1ccc(F)cc1Oc1nc(-c2cccnc2)nc2ccccc12,-1.37% (inactive)
6,CCOc1ccc(CNC(=O)C2CCC(=O)N2C2CCCC2)cc1OC (centres undefined),7.99% (inactive)
7,N#CC1=C(N)C(C#N)(C#N)[C@H](c2ccsc2)[C@H]2COCC=C12,34.7% (active)
8,CSCCNC(=O)c1ccc2nc(Cc3ccccc3F)oc2c1,-1.35% (inactive)
9,CCN(CC(=O)Nc1ccccc1OC)C(=O)Cn1cnc2ccccc2c1=O,4.15% (inactive)
10,O=C1CCC(=O)N(c2ccccc2)N1,3.62% (inactive)
11,CC[N+](C)(CC)CCC[n+]1c(-c2ccccc2)c2cc(N)ccc2c2ccc(N)cc21,62.4% (active)
12,O=c1[nH]c(=O)c2nc3ccccc3nc2[nH]1,48.7% (active)
13,O=C(NCc1ccccn1)c1ccc2nc(-c3ccco3)c(-c3ccco3)nc2c1,20.3% (inactive)
14,COc1ccc(NS(=O)(=O)c2ccc(F)cc2F)cn1,-1.42% (inactive)
15,COc1ccc2[nH]c(C)c(CCN(Cc3cccs3)C(=S)Nc3ccccc3OC)c2c1,50% (active)
16,CCN1CCN(c2ccc(S(=O)(=O)N3CCCCC3)cc2NC(=O)Cc2c(Cl)cccc2Cl)CC1,-0.26% (inactive)
17,Cc1cc2ccccc2n1CCNC(=O)COc1ccc2ccccc2c1,7.21% (inactive)
18,COc1ccc(N2CC(C(=O)NCCN3C(=O)S/C(=C\c4cccnc4)C3=O)CC2=O)c(OC)c1 (centres undefined),118% (active)
19,COc1ccc(Nc2nc(-c3cccnc3)nc3ccccc23)cn1,100% (active)
20,Cc1ccc(NC(=S)NC(=O)c2ccc(-c3ccccc3)cc2)cc1,-3.26% (inactive)
21,CS(=O)(=O)c1ccc(C(=O)NNC(=O)c2cccs2)cc1,1.25% (inactive)
22,COc1ccc(C(=O)CN2C(=O)NC3(CCc4ccccc43)C2=O)c(OC)c1 (centres undefined),0.18% (inactive)
23,COc1ccc(C)cc1NC(=S)Nc1ccccc1SC,-6.51% (inactive)

row,SMILES,inhibition
1,Cc1cccc(OCC(=O)NCC(=O)N/N=C/c2ccc(N(C)C)cc2)c1,1.86% (inactive)
2,COc1ccc(Cc2nnc(N/N=C/c3ccccc3O)[nH]c2=O)cc1OC,2.1% (inactive)
3,Cc1ccc(-c2nnc(Nc3ccc(C(=O)N(C)C)cc3)c3ccccc23)cc1S(N)(=O)=O,6.66% (inactive)
4,Cc1ccc(NC(=O)C(=O)NCc2ccc(/C=N/NC(=O)c3c(C)nc4cc(C)ccn34)o2)cc1,1.79% (inactive)
5,Cc1ccccc1Nc1nc(N)nc(CSc2nnc3ccccn23)n1,35.3% (active)
6,CCCCCCCCc1c(O)nc(-n2[nH]c(C)c(CCO)c2=O)[nH]c1=O,3.56% (inactive)
7,CCN1/C(=C\c2ccc3ccccc3[n+]2CC)Sc2cc(C)ccc21,61.6% (active)
8,Oc1[nH]c2ccc(Br)cc2c1N=Nc1nn[nH]n1,9.48% (inactive)
9,CCN(C[C@H]1N[C@@](CC)(C(=O)OC)[C@H]2C(=O)N(Cc3ccccc3)C(=O)[C@@H]12)S(=O)(=O)c1ccc(C(F)(F)F)cc1,7.64% (inactive)
10,COc1ccc(/C=C(\C#N)c2c[nH]c3ccccc23)cc1,8.67% (inactive)
11,CCOC(=O)N1CCN(Cc2nnc(-c3ccccc3Cl)o2)CC1,-10.5% (inactive)
12,COc1ccc(OCCCn2cccc2/C=C2/C(=N)N3OC(C)=CC3=NC2=O)cc1,3.29% (inactive)
13,c1ccc(-n2nnnc2N2CCOCC2)cc1,-16.6% (inactive)
14,CCOC(=O)c1cnc(SC)nc1Sc1ccc(Cl)cc1Cl,6.36% (inactive)
15,CC(=O)Nc1nc2ccccc2n1Cc1ccc(C)cc1,0.42% (inactive)
16,C[n+]1ccc(/C=C/c2c[nH]c3ccccc23)cc1,55.5% (active)
17,C=CCC(NC(=O)Cc1ccccc1)C(=O)NCCC (centres undefined),-2.12% (inactive)
18,CC(C)OC(=O)C(C#N)c1nc2ccccc2nc1N1CCN(Cc2ccccc2)CC1 (centres undefined),6.85% (inactive)
19,O=C(NCc1cccs1)C(=O)NCC1OCCCN1S(=O)(=O)c1ccc(F)cc1 (centres undefined),1.56% (inactive)
20,O=C(CCc1ccccc1)Nc1ccc(NC(=O)C2CC2)nc1,8.07% (inactive)
21,CN(Cc1ccc(F)cc1)C(=O)CN1C(=O)c2ccccc2S1(=O)=O,-0.45% (inactive)
22,C=CCN1C=C2C(=O)C(C)(OC(=O)CCc3ccccc3)C(=O)C=C2C=C1c1ccc(C#N)cc1 (centres undefined),18.7% (inactive)
23,COc1ccc(N2C(=O)c3cccc4cccc(c34)C2=O)nn1,13.5% (inactive)

row,SMILES,inhibition
1,Cc1ccc(OCCNC(=O)CNC(=O)c2ccc(C)c(C)c2)cc1,-0.98% (inactive)
2,Cc1ccc(S(=O)(=O)N2CCOCC2)cc1C(=O)OC1CCCCC1=O (centres undefined),-3.51% (inactive)
3,CCNS(=O)(=O)c1ccc(CCC(=O)N2CCN(c3cc(Cl)ccc3C)CC2)cc1,1.35% (inactive)
4,Cc1cc(N2CCN(S(=O)(=O)c3ccc(C)c(C)c3)CC2)c2ccccc2n1,1.62% (inactive)
5,CCN1CCC2(CC1)N=C(c1ccc(F)cc1)C(=S)N2C(=O)c1ccc(C)cc1,7.8% (inactive)
6,Cc1ccc(CNC(=O)c2ccc3c(c2)S(=O)(=O)c2ccccc2C3=O)cc1,-2.48% (inactive)
7,O=C(NCC(c1cccs1)N1CCOCC1)c1cc(Cl)ccc1[N+](=O)[O-] (centres undefined),1.88% (inactive)
8,O=c1cc(CO)oc(C(Nc2cccc(C(F)(F)F)c2)c2ccccn2)c1O (centres undefined),75.6% (active)
9,O=C(COC(=O)[C@H](Cc1ccccc1)NC(=O)c1cccs1)Nc1cc(F)ccc1F,8.92% (inactive)
10,CC(c1cccnc1)N(CCN(C)C)C(=O)Nc1ccc(Cl)c(Cl)c1 (centres undefined),-1.61% (inactive)
11,COC(=O)C1CCN(C(=O)c2cc(=O)[nH]c3ccccc23)CC1,4.47% (inactive)
12,Cc1cccc(N=Nc2c(O)[nH]c3ccc(F)cc23)c1,67.5% (active)
13,C/C(=N\N=C(N)N)c1ccc(Cl)cc1,-0.39% (inactive)
14,CCCCNc1c(-c2cccc(Sc3ccc(OC)cc3)c2)nc2ccccn12,2.4% (inactive)
15,COc1cccc(Nc2ncccc2C(=O)O)c1,3.26% (inactive)
16,COC(=O)CSc1nc2ccccc2c(=O)n1Cc1ccccc1,-3.39% (inactive)
17,COc1cccc(-c2nc(CS(=O)CC(=O)NCc3ccc(F)cc3)c(C)o2)c1 (centres undefined),-0.05% (inactive)
18,CCCCC1=CC2=CC(=O)C(C)(OC(=O)CC)C(=O)C2=CN1CCCOC(C)C (centres undefined),22.9% (inactive)
19,N#C/C(=C\c1ccccc1C(F)(F)F)C(=O)Nc1ccccc1F,0.78% (inactive)
20,CC1=CC2=NC(=O)/C(=C/c3coc4ccccc4c3=O)C(=N)N2O1,32.9% (active)
